Test results: the supplement of paper PMC6411743
± gives the standard deviation of the averaged measurements. The full data set covers some 6,500 targets. This sample favours those with the largest changes.

Compound: Nc1ncnc2c1ncn2[C@@H]1O[C@H](COP(=O)(O)OP(=O)(O)OP(=O)(O)O)[C@@H](O)[C@H]1O [adenosine triphosphate]
Experiment: NP40-soluble protein abundance relative to vehicle (solubility fold change) (ratio); higher = more soluble protein in presence of ATP
Summary of the method: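 Eight concentrations, 0.1 to 10 mM, were tested on Jurkat crude lysate for 10 min at room temperature and then 3 min at 37 °C, in three independent experiments. The lysate was solubilised with 0.8% NP40 and benzonase, ultracentrifuged, and the supernatant TMT-labelled for LC-MS/MS. Each value is the fold change against the detergent-processed vehicle in its own replicate, from vsn-normalised intensities.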

Chain of UniProt P29692 (P29692 whole entry, one chain of several): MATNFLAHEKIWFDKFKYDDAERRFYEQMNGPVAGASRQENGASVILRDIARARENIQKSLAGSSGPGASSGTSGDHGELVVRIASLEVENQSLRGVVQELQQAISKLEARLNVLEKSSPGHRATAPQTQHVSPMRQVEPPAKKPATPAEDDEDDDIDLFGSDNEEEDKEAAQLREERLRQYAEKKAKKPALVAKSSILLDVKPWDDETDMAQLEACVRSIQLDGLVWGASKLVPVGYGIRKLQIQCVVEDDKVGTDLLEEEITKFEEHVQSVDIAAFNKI
Chain of UniProt O14776 (O14776 whole entry): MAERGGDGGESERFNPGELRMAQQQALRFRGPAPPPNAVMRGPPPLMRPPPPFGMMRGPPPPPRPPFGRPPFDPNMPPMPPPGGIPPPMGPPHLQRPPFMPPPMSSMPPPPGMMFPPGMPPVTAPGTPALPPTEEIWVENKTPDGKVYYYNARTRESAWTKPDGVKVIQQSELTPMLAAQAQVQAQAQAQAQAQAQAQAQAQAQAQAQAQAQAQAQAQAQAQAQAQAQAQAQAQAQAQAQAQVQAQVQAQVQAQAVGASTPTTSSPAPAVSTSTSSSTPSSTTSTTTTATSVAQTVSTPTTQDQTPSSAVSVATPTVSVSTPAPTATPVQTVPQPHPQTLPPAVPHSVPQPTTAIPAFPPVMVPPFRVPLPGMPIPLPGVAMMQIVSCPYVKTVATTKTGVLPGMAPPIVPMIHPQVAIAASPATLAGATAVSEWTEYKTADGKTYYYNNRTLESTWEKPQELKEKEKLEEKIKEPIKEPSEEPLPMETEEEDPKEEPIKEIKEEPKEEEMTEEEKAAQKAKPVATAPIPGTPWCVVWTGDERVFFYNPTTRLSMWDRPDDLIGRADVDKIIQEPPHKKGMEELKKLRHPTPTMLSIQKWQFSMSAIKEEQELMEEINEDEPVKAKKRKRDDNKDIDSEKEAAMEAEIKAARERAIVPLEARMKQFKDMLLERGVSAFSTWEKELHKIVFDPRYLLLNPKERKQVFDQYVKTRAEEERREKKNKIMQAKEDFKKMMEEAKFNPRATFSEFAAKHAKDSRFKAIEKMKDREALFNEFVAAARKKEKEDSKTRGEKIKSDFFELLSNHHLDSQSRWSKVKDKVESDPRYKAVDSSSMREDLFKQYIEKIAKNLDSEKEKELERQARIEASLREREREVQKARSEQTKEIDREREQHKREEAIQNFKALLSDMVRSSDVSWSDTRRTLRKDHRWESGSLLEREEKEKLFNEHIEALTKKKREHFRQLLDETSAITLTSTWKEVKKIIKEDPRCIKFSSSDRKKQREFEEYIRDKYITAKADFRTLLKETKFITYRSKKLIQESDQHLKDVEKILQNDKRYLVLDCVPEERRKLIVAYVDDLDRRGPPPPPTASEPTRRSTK
Chain of UniProt Q96DH6 (Q96DH6 whole entry, one chain of several): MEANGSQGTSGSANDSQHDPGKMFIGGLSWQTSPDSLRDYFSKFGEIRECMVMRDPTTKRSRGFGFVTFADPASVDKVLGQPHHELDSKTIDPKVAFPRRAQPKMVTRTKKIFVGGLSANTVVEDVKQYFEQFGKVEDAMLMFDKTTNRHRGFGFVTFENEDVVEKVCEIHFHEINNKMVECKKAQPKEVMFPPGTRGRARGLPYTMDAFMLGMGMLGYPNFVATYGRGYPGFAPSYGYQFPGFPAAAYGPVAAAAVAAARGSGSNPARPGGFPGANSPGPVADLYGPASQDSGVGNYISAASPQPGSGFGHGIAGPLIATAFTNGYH
Chain of UniProt O43676 (O43676 whole entry, one chain of several): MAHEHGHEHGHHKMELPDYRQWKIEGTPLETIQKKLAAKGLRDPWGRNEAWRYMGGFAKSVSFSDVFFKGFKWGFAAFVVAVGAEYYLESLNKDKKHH
Chain of UniProt O00754 (O00754 whole entry): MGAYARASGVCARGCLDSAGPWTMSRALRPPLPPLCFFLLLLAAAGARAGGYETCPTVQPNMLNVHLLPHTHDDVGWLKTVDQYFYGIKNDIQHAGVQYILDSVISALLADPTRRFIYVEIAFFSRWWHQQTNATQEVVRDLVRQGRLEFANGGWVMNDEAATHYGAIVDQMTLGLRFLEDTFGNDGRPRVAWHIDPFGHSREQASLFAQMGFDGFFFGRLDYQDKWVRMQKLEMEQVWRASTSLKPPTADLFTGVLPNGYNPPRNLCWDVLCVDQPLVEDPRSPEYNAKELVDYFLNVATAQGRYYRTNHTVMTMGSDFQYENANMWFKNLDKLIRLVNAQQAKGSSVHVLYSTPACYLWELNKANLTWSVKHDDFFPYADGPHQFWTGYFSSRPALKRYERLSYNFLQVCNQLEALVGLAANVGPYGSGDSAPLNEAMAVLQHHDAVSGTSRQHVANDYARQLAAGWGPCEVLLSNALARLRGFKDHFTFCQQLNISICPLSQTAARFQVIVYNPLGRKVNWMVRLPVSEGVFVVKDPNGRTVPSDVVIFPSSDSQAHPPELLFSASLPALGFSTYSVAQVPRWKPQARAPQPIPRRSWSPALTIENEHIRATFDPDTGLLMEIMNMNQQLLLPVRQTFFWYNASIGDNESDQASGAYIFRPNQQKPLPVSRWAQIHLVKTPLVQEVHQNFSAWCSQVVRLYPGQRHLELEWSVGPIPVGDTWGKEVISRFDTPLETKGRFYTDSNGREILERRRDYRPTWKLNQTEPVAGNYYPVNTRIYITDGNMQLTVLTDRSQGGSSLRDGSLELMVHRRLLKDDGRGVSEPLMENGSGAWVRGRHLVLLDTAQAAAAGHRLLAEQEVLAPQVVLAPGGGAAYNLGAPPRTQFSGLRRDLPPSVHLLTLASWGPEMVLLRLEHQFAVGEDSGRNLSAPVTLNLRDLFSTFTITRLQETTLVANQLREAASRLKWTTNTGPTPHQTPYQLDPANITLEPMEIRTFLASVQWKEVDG
Chain of UniProt Q9Y483 (Q9Y483 whole entry, one chain of several): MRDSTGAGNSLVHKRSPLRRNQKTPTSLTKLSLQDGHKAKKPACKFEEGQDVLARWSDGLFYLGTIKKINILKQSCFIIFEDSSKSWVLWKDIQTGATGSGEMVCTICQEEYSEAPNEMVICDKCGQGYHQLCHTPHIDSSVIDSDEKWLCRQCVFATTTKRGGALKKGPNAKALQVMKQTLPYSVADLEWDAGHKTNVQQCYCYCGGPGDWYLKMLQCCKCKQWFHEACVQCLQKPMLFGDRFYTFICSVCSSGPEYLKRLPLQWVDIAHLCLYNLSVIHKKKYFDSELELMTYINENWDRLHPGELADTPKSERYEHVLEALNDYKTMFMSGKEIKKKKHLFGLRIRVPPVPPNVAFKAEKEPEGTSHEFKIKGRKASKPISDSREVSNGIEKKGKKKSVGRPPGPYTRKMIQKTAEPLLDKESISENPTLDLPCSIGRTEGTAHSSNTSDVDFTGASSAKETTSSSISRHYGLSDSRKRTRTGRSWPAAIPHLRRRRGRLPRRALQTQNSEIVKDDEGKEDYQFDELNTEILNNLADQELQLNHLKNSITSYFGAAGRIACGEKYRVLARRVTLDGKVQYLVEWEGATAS
Chain of UniProt O43913 (O43913 whole entry, one chain of several): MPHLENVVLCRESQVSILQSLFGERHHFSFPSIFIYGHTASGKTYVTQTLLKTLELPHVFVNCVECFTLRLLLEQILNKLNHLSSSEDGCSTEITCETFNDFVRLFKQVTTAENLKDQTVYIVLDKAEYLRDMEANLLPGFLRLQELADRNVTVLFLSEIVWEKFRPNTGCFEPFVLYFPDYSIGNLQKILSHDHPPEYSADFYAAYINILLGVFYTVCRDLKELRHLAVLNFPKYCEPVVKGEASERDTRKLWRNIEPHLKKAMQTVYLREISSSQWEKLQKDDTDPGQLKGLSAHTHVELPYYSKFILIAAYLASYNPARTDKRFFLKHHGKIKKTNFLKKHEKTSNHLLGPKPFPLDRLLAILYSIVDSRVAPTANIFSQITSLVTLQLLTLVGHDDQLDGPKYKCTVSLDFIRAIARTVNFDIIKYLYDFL
Chain of UniProt O15504 (O15504 whole entry, one chain of several): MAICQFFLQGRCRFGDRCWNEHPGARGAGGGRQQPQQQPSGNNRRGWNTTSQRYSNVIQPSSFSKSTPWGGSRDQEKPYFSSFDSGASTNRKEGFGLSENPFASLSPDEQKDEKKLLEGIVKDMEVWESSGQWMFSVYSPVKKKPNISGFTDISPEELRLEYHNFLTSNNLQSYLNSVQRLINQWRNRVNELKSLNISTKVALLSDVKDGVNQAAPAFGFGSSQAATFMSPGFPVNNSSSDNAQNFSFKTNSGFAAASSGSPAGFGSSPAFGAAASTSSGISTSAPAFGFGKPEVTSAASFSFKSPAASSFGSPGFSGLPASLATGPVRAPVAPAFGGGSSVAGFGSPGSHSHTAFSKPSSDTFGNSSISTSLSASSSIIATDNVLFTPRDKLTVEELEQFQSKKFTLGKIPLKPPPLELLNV
Chain of UniProt A0PK00 (A0PK00 whole entry): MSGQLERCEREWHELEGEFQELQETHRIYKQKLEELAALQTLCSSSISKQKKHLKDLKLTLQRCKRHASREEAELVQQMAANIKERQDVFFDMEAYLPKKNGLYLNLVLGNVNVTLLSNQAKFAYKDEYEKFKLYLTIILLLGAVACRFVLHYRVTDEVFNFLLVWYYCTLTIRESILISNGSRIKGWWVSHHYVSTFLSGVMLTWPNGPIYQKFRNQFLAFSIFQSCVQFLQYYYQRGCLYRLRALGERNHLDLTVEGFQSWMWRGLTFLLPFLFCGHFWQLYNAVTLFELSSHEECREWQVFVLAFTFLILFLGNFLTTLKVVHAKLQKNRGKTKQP
Chain of UniProt P30626 (P30626 whole entry, one chain of several): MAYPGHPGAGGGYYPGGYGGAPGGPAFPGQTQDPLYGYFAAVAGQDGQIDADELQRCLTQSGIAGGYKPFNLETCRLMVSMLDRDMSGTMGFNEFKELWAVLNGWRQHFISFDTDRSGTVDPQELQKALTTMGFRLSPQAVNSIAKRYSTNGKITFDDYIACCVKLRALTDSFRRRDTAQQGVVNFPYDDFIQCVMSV
Chain of UniProt O43257 (O43257 whole entry): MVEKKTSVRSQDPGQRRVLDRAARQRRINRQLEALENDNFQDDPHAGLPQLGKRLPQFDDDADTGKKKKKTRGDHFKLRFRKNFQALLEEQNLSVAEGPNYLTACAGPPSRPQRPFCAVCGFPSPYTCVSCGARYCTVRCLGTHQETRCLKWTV

Target	NP40-soluble protein abundance (concentration: 1mM)	NP40-soluble protein abundance (concentration: 2mM)	NP40-soluble protein abundance (concentration: 4mM)	NP40-soluble protein abundance (concentration: 6mM)	NP40-soluble protein abundance (concentration: 8mM)	NP40-soluble protein abundance (concentration: 10mM)
B4DZG1|Q9Y483-3|Q9Y483 (UniProt Q9Y483)	1.19 ± 0.023	1.25 ± 0.027	1.36 ± 0.057	1.41 ± 0.082	1.5 ± 0.032	1.56 ± 0.049
ZNHIT1 (UniProt O43257)	1.12 ± 0.047	1.16 ± 0.012	1.27 ± 0.042	1.3 ± 0.037	1.16 ± 0.037	1.19 ± 0.073
A0A0C4DGS0|P56556 (UniProt P56556)	0.969 ± 0.066	0.922 ± 0.055	0.901 ± 0.046	0.875 ± 0.066	0.926 ± 0.053	0.909 ± 0.031
UniProt E9PSI1	0.9713 ± 0.0047	0.986 ± 0.015	0.981 ± 0.015	0.939 ± 0.037	0.958 ± 0.044	0.96 ± 0.04
C9JJN9|Q8N3P4|Q8N3P4-2|Q8N3P4-3 (UniProt Q8N3P4)	1.01 ± 0.053	0.984 ± 0.04	0.994 ± 0.068	0.9606 ± 0.0047	0.955 ± 0.039	0.979 ± 0.023
UniProt A0FGR8-2|H7BXI1|A0FGR8-6	1 ± 0.026	1.02 ± 0.025	1.02 ± 0.015	0.997 ± 0.052	1.02 ± 0.03	1.02 ± 0.047
G5E9V5|G5E9W7|P82650 (UniProt P82650)	1.01 ± 0.046	0.938 ± 0.079	0.892 ± 0.083	0.907 ± 0.18	0.88 ± 0.11	0.867 ± 0.1
B4DEN4|E7EV05|E9PFU9|Q8WV99|Q8WV99-2 (UniProt Q8WV99)	0.955 ± 0.084	0.953 ± 0.046	0.943 ± 0.059	0.958 ± 0.066	0.91 ± 0.037	0.902 ± 0.062
I3L0W4|Q96F10 (UniProt Q96F10)	0.98 ± 0.13	0.932 ± 0.07	0.962 ± 0.073	0.963 ± 0.064	0.94 ± 0.025	0.944 ± 0.035
A0A0G2JPP5|Q14160|Q14160-3|A0A0G2JNZ2 (UniProt Q14160)	0.973 ± 0.016	0.96 ± 0.02	0.9694 ± 0.0075	0.98 ± 0.023	0.93 ± 0.021	0.941 ± 0.031
B4DT96|C9JYA1|O15504|O15504-2 (UniProt O15504)	0.985 ± 0.095	1.21 ± 0.19	1.29 ± 0.17	1.43 ± 0.42	1.42 ± 0.26	1.77 ± 0.49
PSMD12 (UniProt O00232)	0.938 ± 0.063	0.894 ± 0.035	0.863 ± 0.015	0.843 ± 0.025	0.898 ± 0.031	0.885 ± 0.035
UniProt O14776|O14776-2	0.972 ± 0.011	0.9735 ± 0.0036	0.959 ± 0.024	1.03 ± 0.021	1.01 ± 0.024	1.02 ± 0.013
URB1 (UniProt O60287)	1.29 ± 0.067	1.41 ± 0.043	1.65 ± 0.057	1.7 ± 0.12	1.94 ± 0.12	2.15 ± 0.084
J3KTE4|J3QR09|P84098 (UniProt P84098)	1.01 ± 0.053	1 ± 0.027	0.968 ± 0.07	0.966 ± 0.043	0.908 ± 0.057	1.05 ± 0.094
G3V0H0|O43913|O43913-2 (UniProt O43913)	1.03 ± 0.12	1.01 ± 0.097	1.02 ± 0.08	1 ± 0.13	1.08 ± 0.078	1.02 ± 0.061
A0A0X1KG71 (UniProt Q8WX92)	0.9808 ± 0.0083	0.989 ± 0.012	0.9482 ± 0.0081	0.959 ± 0.033	0.959 ± 0.022	0.956 ± 0.023
F6S7C4|Q8NEM7|Q8NEM7-2|Q8NEM7-3|R4GND2 (UniProt Q8NEM7)	1.09 ± 0.12	1.15 ± 0.1	1.14 ± 0.093	1.12 ± 0.13	1.16 ± 0.093	1.2 ± 0.11
H3BUX2|J3KNF8|O43169 (UniProt O43169)	0.964 ± 0.19	0.854 ± 0.08	0.877 ± 0.06	0.865 ± 0.077	0.815 ± 0.059	0.781 ± 0.084
C9JKQ2|O43676 (UniProt O43676)	0.921 ± 0.053	0.903 ± 0.08	0.867 ± 0.032	0.908 ± 0.048	0.862 ± 0.04	0.868 ± 0.042
E9PRY8|P29692|P29692-2|P29692-3|P29692-4 (UniProt P29692)	0.959 ± 0.054	0.931 ± 0.034	0.894 ± 0.03	0.912 ± 0.091	0.88 ± 0.042	0.865 ± 0.015
C9J0K6|P30626|P30626-2|P30626-3 (UniProt P30626)	0.887 ± 0.066	0.921 ± 0.078	0.892 ± 0.039	0.911 ± 0.072	0.896 ± 0.011	0.811 ± 0.12
A0A0A0MSV9|A0A0G2JH37|A0A0G2JKZ1|A2AB90|O15533|O15533-2|O15533-3 (UniProt O15533)	1.04 ± 0.066	1.02 ± 0.067	0.986 ± 0.028	0.968 ± 0.047	0.99 ± 0.085	0.984 ± 0.088
MAN2B1 (UniProt O00754)	0.94 ± 0.027	0.948 ± 0.017	0.957 ± 0.023	0.887 ± 0.057	0.917 ± 0.038	0.93 ± 0.018
B4DHE8|Q96DH6 (UniProt Q96DH6)	1.02 ± 0.045	1.02 ± 0.058	0.994 ± 0.065	0.993 ± 0.08	0.983 ± 0.071	0.972 ± 0.079
A0A087WYN9|Q7Z478 (UniProt Q7Z478)	2.24 ± 0.062	2.31 ± 0.051	2.45 ± 0.092	2.57 ± 0.045	2.68 ± 0.07	2.74 ± 0.062
TMEM120B (UniProt A0PK00)	0.948 ± 0.058	1.05 ± 0.042	1.04 ± 0.09	0.894 ± 0.12	1.15 ± 0.13	1.13 ± 0.14
F8W060|Q9BZF1 (UniProt Q9BZF1)	0.936 ± 0.018	0.933 ± 0.035	0.939 ± 0.018	0.927 ± 0.046	0.964 ± 0.013	0.959 ± 0.045
B4E1G1|E5RGY0|Q9BUN8|Q9BUN8-2 (UniProt Q9BUN8)	0.948 ± 0.084	0.979 ± 0.12	0.989 ± 0.083	0.975 ± 0.1	0.955 ± 0.021	1 ± 0.056
H0YNP8|Q99081-3|Q99081 (UniProt Q99081)	0.923 ± 0.056	0.935 ± 0.039	0.915 ± 0.041	0.938 ± 0.027	0.916 ± 0.018	0.921 ± 0.046
